Data: PubChem BioAssay (EPA / NIEHS)
Values joined by “and” are separate entries in the source; they are usually repeats but may differ in a detail not shown here. Identical values can stand only once. Some structures have more than one record in an assay (separate samples or runs), and their calls can disagree. Active and inactive are the calls of the source. The calls were made as follows: active = hit-call score of the fitted dose curve at least 0.9, where 1 is the maximum; inactive = score below 0.9.

How the values were obtained:
[1] = read-out: TIMP metallopeptidase inhibitor 2 (TIMP2), TIMP2 (gene 7077); test: BSK_KF3CT_TIMP2: BioMAP Diversity Plus: KF3CT Assay for TIMP metallopeptidase inhibitor 2 (TIMP2) Biomarker Activity (AID 2283071); conditions: primary human keratinocytes with fibroblasts; actives raise or lower the signal
In short: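 Human primary keratinocyte/foreskin fibroblast co-culture dosed with chemical and sampled at 24 h. TIMP-2 levels quantified by ELISA; bidirectional fitting against DMSO negative control as baseline.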

[2] = read-out: Transforming growth factor beta 1 (TGFb1), TGFB1 (gene 7040); test: BSK_KF3CT_TGFb1: BioMAP Diversity Plus: KF3CT Assay for Transforming growth factor beta 1 (TGFb1) Biomarker Activity (AID 2283072); conditions: primary human keratinocytes with fibroblasts; actives raise or lower the signal
In short: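 Human keratinocyte plus foreskin fibroblast primary co-culture, dosed with chemical for 24 h. TGF-b1 quantified by ELISA. Activity fitted bidirectionally against DMSO negative control as baseline.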

[3] = read-out: C-C motif chemokine 2 (Homo sapiens) (UniProt P13500); test: BSK_KF3CT_MCP1: BioMAP Diversity Plus: KF3CT Assay for Monocyte Chemoattractant Protein 1 (MCP1/CCL2) Biomarker Activity (AID 2283073); conditions: primary human keratinocytes with fibroblasts; actives raise or lower the signal
In short: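 Human keratinocyte plus foreskin fibroblast primary co-culture exposed to chemical for 24 h. MCP-1 levels measured by ELISA. Bidirectional curve fitting relative to DMSO negative control as baseline.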

[4] = read-out: Matrix Metallopeptidase 9 (MMP9), MMP9 (gene 4318); test: BSK_KF3CT_MMP9: BioMAP Diversity Plus: KF3CT Assay for Matrix Metallopeptidase 9 (MMP9) Biomarker Activity (AID 2283074); conditions: primary human keratinocytes with fibroblasts; actives raise or lower the signal;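 as to AC50: MMP9 protein level quantified by ELISA in the co-culture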
In short: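 Keratinocyte plus foreskin fibroblast human primary skin co-culture was dosed with chemical and MMP-9 was quantified by ELISA 24 h later. Bidirectional curve fitting used DMSO as negative control and activity baseline.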

[5] = read-out: urokinase plasminogen activator (uPA), PLAU (gene 5328); test: BSK_KF3CT_uPA: BioMAP Diversity Plus: KF3CT Assay for urokinase plasminogen activator (uPA) Biomarker Activity (AID 2283075); conditions: primary human keratinocytes with fibroblasts; actives raise or lower the signal
In short: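 Human keratinocyte plus foreskin fibroblast primary co-culture exposed to chemical for 24 h. uPA levels were quantified by ELISA, and activity was fitted bidirectionally against a DMSO negative-control baseline.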

[6] = read-out: CD40, CD40 (gene 958); test: BSK_LPS_CD40: BioMAP Diversity Plus: LPS Assay for CD40 Biomarker Activity (AID 2283076); conditions: primary human HUVEC with PBMC; actives raise or lower the signal
In short: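 Primary human umbilical vein endothelial cells co-cultured with peripheral blood mononuclear cells, LPS-stimulated, were dosed with chemical and read 24 h later. CD40 levels were measured by ELISA and fitted bidirectionally against DMSO as negative control and baseline.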

[7] = read-out: E-selectin (Homo sapiens) (UniProt P16581); test: BSK_LPS_Eselectin: BioMAP Diversity Plus: LPS Assay for Eselectin Biomarker Activity (AID 2283077); conditions: primary human HUVEC with PBMC; actives raise or lower the signal
In short: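 Human umbilical vein endothelial cells co-cultured with peripheral blood mononuclear cells under LPS stimulation; E-selectin measured by ELISA 24 h after chemical dosing. Activity fitted bidirectionally against DMSO as negative control and baseline.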

[8] = read-out: Interleukin-8 (IL8), CXCL8 (gene 3576); test: BSK_LPS_IL8: BioMAP Diversity Plus: LPS Assay for Interleukin-8 (IL8) Biomarker Activity (AID 2283078); conditions: primary human HUVEC with PBMC; actives raise or lower the signal
In short: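 Human umbilical vein endothelial cells co-cultured with PBMC were stimulated with LPS; IL-8 levels were measured by ELISA 24 h after chemical dosing. Activity was fitted bidirectionally against DMSO as negative control and baseline.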

[9] = BSK_LPS_SRB: Viability Assessment in the BioMAP Diversity Plus: LPS Assay (AID 2283079); conditions: primary human HUVEC with PBMC;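 also: total protein by sulforhodamine B absorbance as a cytotoxicity measure; measured one day after compound addition; fitted in both directions against DMSO so loss or gain of signal counts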
In short: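 Human umbilical vein endothelial cells co-cultured with PBMC (LPS system) were dosed for 24 h. Total protein was stained with 0.1% sulforhodamine B after 10% TCA fixation, read at 560 nm, and fitted bidirectionally against DMSO baseline.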

[10] = read-out: Interleukin-1 alpha (IL1a), IL1A (gene 3552); test: BSK_LPS_IL1a: BioMAP Diversity Plus: LPS Assay for Interleukin-1 alpha (IL1a) Biomarker Activity (AID 2283080); conditions: primary human HUVEC with PBMC; actives raise or lower the signal
In short: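 Human umbilical vein endothelial cells co-cultured with peripheral blood mononuclear cells were LPS-stimulated and exposed to test chemicals for 24 h. IL-1 alpha was quantified by ELISA, with bidirectional curve fitting against DMSO as the negative control and baseline.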

Measured: AC50

Sequence of E-selectin (Homo sapiens) (P16581 whole entry, looked up): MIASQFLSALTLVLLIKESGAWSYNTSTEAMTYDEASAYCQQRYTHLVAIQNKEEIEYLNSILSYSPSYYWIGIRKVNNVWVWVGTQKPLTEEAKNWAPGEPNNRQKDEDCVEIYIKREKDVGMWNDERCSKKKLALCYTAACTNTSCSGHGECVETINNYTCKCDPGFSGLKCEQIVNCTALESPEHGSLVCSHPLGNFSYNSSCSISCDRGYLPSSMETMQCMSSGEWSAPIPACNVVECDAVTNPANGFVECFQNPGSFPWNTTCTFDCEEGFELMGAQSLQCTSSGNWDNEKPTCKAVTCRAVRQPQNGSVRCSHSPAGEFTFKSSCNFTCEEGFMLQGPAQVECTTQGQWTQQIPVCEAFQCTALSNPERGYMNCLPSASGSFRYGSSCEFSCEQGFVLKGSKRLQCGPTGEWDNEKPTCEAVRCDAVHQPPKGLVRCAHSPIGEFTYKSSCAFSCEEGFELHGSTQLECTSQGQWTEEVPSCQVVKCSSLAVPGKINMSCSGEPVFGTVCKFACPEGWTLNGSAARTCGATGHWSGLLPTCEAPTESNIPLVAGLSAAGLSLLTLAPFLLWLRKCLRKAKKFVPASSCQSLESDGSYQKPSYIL

CNC(=O)CSP(=S)(OC)OC
inactive: all assays above

C[C@H]1[C@H](c2ccc(Cl)cc2)SC(=O)N1C(=O)NC1CCCCC1
active: [4] 9.22 µM | [9] 10.9 µM | [10] 26.4 µM
inactive: all other assays above

CCC(C)(C)C(=O)OC1=C(c2ccc(Cl)cc2Cl)C(=O)OC12CCCCC2
active: [2] 31 µM | [3] 31.4 µM | [4] 20 µM | [5] 30.9 µM | [6] 10.5 µM | [7] 25.3 µM | [8] 32.6 µM | [9] 28.6 µM | [10] 36.5 µM

O=S(=O)(O)C(F)(F)C(F)(F)C(F)(F)C(F)(F)C(F)(F)C(F)(F)C(F)(F)C(F)(F)F
inactive: [2] | [3] | [4] | [5] | [6] | [7] | [8] | [9] | [10]
active: [2] 30.1 µM and 31.6 µM and 31.3 µM | [3] 16.8 µM | [5] 35.6 µM and 30.4 µM | [8] 9.09 µM and 1.92 µM and 7.33 µM

COP(=S)(OC)Oc1ccc([N+](=O)[O-])cc1
active: [1] 34.6 µM | [6] 20 µM | [9] 10.5 µM
inactive: all other assays above

COP(=S)(OC)Oc1ccc(SC)c(C)c1
active: [9] 30.6 µM
inactive: all other assays above

[2H]C1([2H])[n+]2ccccc2-c2cccc[n+]2C1([2H])[2H]
active: [4] 13.3 µM | [5] 28.9 µM
not listed: [3]
inactive: all other assays above

Clc1ccccc1-c1nnc(-c2ccccc2Cl)nn1
inactive: all assays above

COC(=O)c1ccccc1S(=O)(=O)NC(=O)N(C)c1nc(C)nc(OC)n1
not listed: [1]
inactive: all other assays above

CNC(=O)/C=C(\C)OP(=O)(OC)OC
not listed: [1]
inactive: all other assays above

CCC(C)Nc1c([N+](=O)[O-])cc(C(C)(C)C)cc1[N+](=O)[O-] (stereo unspecified)
active: [6] 31.9 µM | [7] 14.6 µM | [9] 20 µM
not listed: [1]
inactive: all other assays above

CCOC1Oc2ccc(OS(C)(=O)=O)cc2C1(C)C (stereo unspecified)
not listed: [1]
inactive: all other assays above

O=C(NC(=O)c1c(F)cccc1F)Nc1ccc(OC(F)(F)C(F)OC(F)(F)F)c(Cl)c1 (stereo unspecified)
not listed: [1]
inactive: all other assays above
